BJeLR viability: BJeLR cell viability reduction | viability loss activity score, % (no concentration beside the values) | hit rate 0.64% among 30,000 | BJeLR fibroblasts viability, CellTiterGlo ATP luminescence, 48 h; HRASV12, hTERT and SV40 LT/ST transformed; in the data active = viability loss activity score above about 50%; inconclusive = no clear call, values can overlap the other calls; inactive = below about 35%;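 note: higher score means fewer live cells and less ATP luminescence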
Hedgehog inh: Sonic Hedgehog pathway inhibition | AID 2313 | hit rate 2.1% among 22,000 | Shh-LIGHT2 Gli-luciferase reporter, 30 h | inhibition, % (no concentration beside the values);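 active = mean inhibition across valid replicates above about 65%, limit read from the data; inconclusive = mean under the limit, yet half or more replicates past it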;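 note: pathway switched on by Shh-conditioned medium diluted 1 in 25 in low serum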
MITF inh: inhibitors of MITF. TRPM1 promoter luciferase, luminescence, 24 h. inhibition, % (no concentration beside the values). hit rate 0.28% among 37,000. AID 2240; in the data active = inhibition above about 85%; inconclusive = no clear call, values can overlap the other calls; inactive = below about 68%;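 note: human melanocyte line stably carrying TRPM1 promoter luciferase reporter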
The depositor's hits bear a star; ? = inconclusive; . = no result shown. This is one part of a sample in which hits are shown more often than they occur.

SMILES | BJeLR viability | Hedgehog inh | MITF inh
COc1ccc(-n2c(-c3cccc(OC)c3)csc2=NCc2cccnc2)cc1 | 4.7 | 70.8* | 54.1
O=C(CSc1c(-c2ccccc2)c2cc(Cl)ccc2[nH]c1=O)NC1CCCC1 | 1.1 | . | .
CC(CNC(=O)c1cc2oc3ccccc3c2n1C)c1ccccc1 (stereo not drawn) | 14.8 | . | .
O=C(NCc1cccnc1)c1ccc(/C=C2\Sc3ccccc3N(Cc3ccccc3F)C2=O)cc1 | 122.8* | . | .
CNC(=O)CSCc1ccc(Br)cc1 | -2.5 | -57.1 | -30.5
CCOC(=O)/C(C#N)=C1/NC(=O)Nc2ccccc21 | 1.3 | . | .
COc1ccc(Cn2c(CCC(=O)NCc3ccccc3)nc3cccnc32)cc1 | -8.6 | . | .
COc1ccccc1Cn1c(=S)[nH]c2cc(C(=O)NCC(OC)OC)ccc2c1=O | -0.3 | . | .
N#CC(C#N)=C(Nc1ccc(Br)cc1)SCc1ccc(F)cc1 | 40.4 | 108.8* | 73.3
CCOC(=O)c1[nH]ncc1Sc1ccc(Cl)cc1 | 5.9 | . | .
OCCCn1c(-c2ccccc2)cn2c3ccccc3nc12 | . | . | 97.7*
CCOC(=O)C1=C(c2ccccc2)Nc2nnnn2C1c1ccc(Br)cc1 (stereo not drawn) | -8.3 | . | .
C=C1C(=O)O[C@H]2C1[C@H](OC(=O)/C(C)=C/CO)C/C(C)=C\CC[C@@]1(C)OC21 (stereo partly drawn) | -6.9 | 26.3 | -8.8
O=C(/C=N/O)Nc1cc(C(F)(F)F)cc(C(F)(F)F)c1 | 17.1 | 69.4* | 24.1
COc1ccc(C2=NN(C(=O)c3ccccc3O)C(O)(C(F)(F)F)C2)cc1 (stereo not drawn) | 6.0 | . | .
CCc1c(C)c(C#N)c2nc3ccccc3n2c1NCCC(C)C | -2.9 | . | .
C=C1C(=O)OC2CC1C(OC(C)=O)C/C(C)=C\CC/C(C)=C\CC[C@]2(C)O (stereo partly drawn) | 11.2 | 87.5* | ?
C=C1C(=O)O[C@H]2C1[C@H](OC(=O)/C(C)=C/CO)C/C(C)=C\CC[C@@]1(CO)OC21 (stereo partly drawn) | 2.1 | 4.2 | 25.9
CCCCc1ccc2nc(NC(=O)OC)[nH]c2c1 | 66.5* | 41.0 | 19.8
CN(C(=O)CSc1cc(=O)n(C)c2ccccc12)C1CCCCC1 | 1.2 | . | .
Cc1cc(C)c2c(=O)[nH]c(SCC(=O)c3cccs3)nc2n1 | . | . | 2.9
CCc1nc(N)nc(N)c1-c1ccc(Cl)cc1 | 77.2* | 17.9 | 1.3
C[C@@H]1CCCCO[C@H](CN(C)C(=O)Nc2ccc(C(F)(F)F)cc2)[C@@H](C)CN([C@H](C)CO)C(=O)c2cc(NS(=O)(=O)c3ccc(F)cc3)ccc2O1 | . | 30.7 | 40.6
COc1ccc(S(=O)(=O)Nc2ccc3c(c2)C(=O)N([C@H](C)CO)C[C@H](C)[C@@H](CN(C)Cc2ccc(Cl)c(Cl)c2)OCCCC[C@@H](C)O3)cc1 | . | 69.3* | ?
CNC(=O)CCC(=O)Nc1ccc(C(=O)OC)cc1 | . | . | -0.1
SMILES | BJeLR viability | Hedgehog inh | MITF inh
CCN(CC)CCCn1c(-c2ccc(C)cc2)cn2c3ccccc3nc12 | . | . | 5.2
COc1ccc(C2C(C(=O)NCC3CCCO3)c3ccccc3C(=O)N2C)cc1 (stereo not drawn) | 6.6 | . | .
COc1ccc(CN(C)C[C@H]2OCCCC[C@@H](C)Oc3ccc(NS(=O)(=O)c4ccc(C)cc4)cc3C(=O)N([C@H](C)CO)C[C@@H]2C)cc1 | . | 65.0* | 0.7
CCOC(=O)c1c(NC(=O)c2ccccc2)sc2c1CC(C(C)C)OC2 (stereo not drawn) | 3.7 | . | .
CCC(C)C1NC(=O)C(CCC(=O)O)N(C)C(=O)C(C(C)C)N(C)C(=O)CNC(=O)C2CCCN2C(=O)C(Cc2ccccc2)NC(=O)C(C(C)CC)OC(=O)C(CCC(=O)O)N(C)C(=O)C(C(C)C)NC(=O)C2CCCCN2C1=O (stereo not drawn) | -7.8 | 100.0* | 58.5
Cc1ccc2oc(=O)c3cnn(CC(=O)N4CCCCC4)c3c2c1 | 0.3 | . | .
CCOC(=O)CCc1c(C)c(C#N)c2nc3ccccc3n2c1Cl | 87.8* | . | .
Clc1ccc(Sc2cn[nH]c2-c2ccc3c(c2)OCCO3)cc1 | -4.4 | 78.7* | 4.4
N#C/C(=C/c1ccc(O)c(O)c1)C(=O)OC/C=C/c1ccccc1 | -1.1 | ? | -9.8
C/C(=N\O)C(C)(C)Nc1cc(C(F)(F)F)cc(C(F)(F)F)c1 | 2.5 | . | .
COC(=O)c1ccc(/C=C2/Oc3ccccc3N(Cc3ccccc3F)C2=O)cc1 | 2.5 | . | .
Cc1nc(SCc2ccc(C(F)(F)F)cc2)c2c(=O)n(C)c(=O)n(C)c2n1 | 1.8 | . | .
N#Cc1c(N2CCN(C(=S)NCc3ccccc3)CC2)nc(-c2ccccc2)c2c1CCCC2 | -6.6 | . | .
Oc1cc(O)cc(/C=C/c2ccc(O)c(O)c2)c1 | -9.7 | 82.4* | 94.3*
C[C@@H]1CCCCO[C@H](CN(C)C(=O)Nc2ccc(C(F)(F)F)cc2)[C@@H](C)CN([C@H](C)CO)C(=O)c2cc(NS(=O)(=O)c3cccs3)ccc2O1 | . | . | 48.4
CCSc1nnc2n(-c3ccccc3)c3ccccc3n12 | 0.1 | . | .
COc1ccc(C2C3C(=O)N(C(C)C)C(=O)C3ON2c2ccc(Cl)cc2)cc1 (stereo not drawn) | 8.8 | . | .
COc1ccc(NC(=O)c2ccc3c(=O)n(Cc4ccco4)c(=S)[nH]c3c2)cc1OC | -4.4 | 77.2* | 5.1
Cc1ccc(NC(=S)N2CCCN(c3ncc(C(F)(F)F)cc3Cl)CC2)c(C)c1 | 7.7 | . | .
COc1ccc(-n2c(SCC(N)=O)nnc2-c2cccnc2)cc1 | . | . | -5.6
CCN(C(=O)c1cc2c(=O)oc3ccccc3c2s1)c1ccccc1 | 4.8 | . | .
COc1ccc(CCN2C(=O)/C(=C/C3CC=CCC3)SC2=S)cc1OC (stereo not drawn) | 2.4 | . | .
Cc1nc2sccn2c(=O)c1CCN1CCC(=C(c2ccccc2)c2ccc(F)cc2)CC1 | 3.1 | 70.9* | -3.7
CCOC(=O)c1sc2sc(C(=O)OCC)c(-c3ccc(Cl)cc3)c2c1N | -2.1 | 0.4 | -1.7
COc1ccc(CCNC(=O)CSc2cc(Cl)nc3ccc(C)cc23)cc1OC | 6.9 | . | .
SMILES | BJeLR viability | Hedgehog inh | MITF inh
COC(=O)c1ccc(NC(=O)CSC(=S)N2CCOCC2)cc1 | 2.2 | 67.9* | 6.5
O=C(c1ccc(F)cc1)C1CCN(CCn2c(=O)[nH]c3ccccc3c2=O)CC1 | -3.0 | 16.9 | -0.7
CCOC(=O)NN1CNc2ccccc2C1=O | -2.6 | . | .
O=C(Nc1ccccc1N1CCCC1)c1cccc(OCc2ccccc2)c1 | -2.9 | . | .
CCN(CC)c1c(C#N)c(SCC(=O)c2cccs2)cc2c1CCCC2 | 13.2 | 80.8* | 8.2
C=C1C(=O)O[C@H]2[C@H]1[C@@H](OC(=O)C(C)(O)C(C)Cl)C(OC(C)=O)/C(C(=O)OC)=C\CC[C@@]1(C)O[C@H]21 (stereo partly drawn) | 84.9* | 73.0* | -9.5
O=S(=O)(c1ccc2oc3ccc(S(=O)(=O)N4CCCCCC4)cc3c2c1)N1CCCCCC1 | -0.8 | . | .
C[C@H]1CC[C@@H]2[C@@H](C(=O)c3c(O)c([C@]4(O)CC[C@@H](O)[C@H]5O[C@H]54)cn(O)c3=O)[C@@H](C)C=C[C@H]2C1 | 52.9* | 93.9* | 66.6
COC(=O)Nc1nc2ccc(-c3n[nH]c(=O)c4ccccc34)cc2[nH]1 | 16.7 | -16.1 | -8.2
COC(CNC(=O)C1CCN(Cc2nc(-c3ccc(Cl)cc3)oc2C)CC1)OC | -3.9 | . | .

Screening data deposited in PubChem BioAssay by Broad Institute.
